High-throughput results as filed in PubChem BioAssay.
HCV inh: qHTS Assay for Inhibitors of Hepatitis C Virus (HCV). Huh7.5.1 HCVcc-Cre infection, luciferase reporter, 44 h. Potency, µM (series often up to 41.8 µM), inactives show at the top dose activity change, negative = inhibition, hits mostly inhibitors. 340,000 tested, 3.4% active
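A cell-based infection assay in which seeded cells (1,000 per well) receive test compound after 4 h, are inoculated with HCVcc-Cre at approximately 0.5 moi, and are incubated 44 h before luminescence detection.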
AmpC no deterg: qHTS Inhibitors of AmpC Beta-Lactamase (assay without detergent); Potency, µM (titrated, usually from 57.1 µM), for the others: top-dose activity change, negative = inhibition, hits mostly inhibitors; 330,000 tested, 0.52% active; AmpC nitrocefin hydrolysis, absorbance 480 nm, 0.0001% Triton;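 note: plate controls were no compound for no effect and no enzyme for full effect; nearly all actives have a fitted effect of over 20% in size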
Target sequence (P00811 whole entry, looked up): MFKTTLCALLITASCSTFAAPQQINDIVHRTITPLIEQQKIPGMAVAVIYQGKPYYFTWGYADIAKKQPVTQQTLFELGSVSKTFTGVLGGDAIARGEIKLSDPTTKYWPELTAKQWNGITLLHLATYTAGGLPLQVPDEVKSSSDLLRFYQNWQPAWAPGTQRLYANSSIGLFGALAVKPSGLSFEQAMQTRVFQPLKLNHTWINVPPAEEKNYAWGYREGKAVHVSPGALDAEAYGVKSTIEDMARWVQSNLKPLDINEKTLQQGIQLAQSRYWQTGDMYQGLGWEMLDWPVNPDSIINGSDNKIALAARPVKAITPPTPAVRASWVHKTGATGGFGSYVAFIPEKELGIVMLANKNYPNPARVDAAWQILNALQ
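20 mM phosphate pH 7.0 + 0.01% (detergent screen) or 0.0001% Triton X-100; 5.3 nM AmpC reagent; cpd preinc 15 min RT; nitrocefin (800 uM stock) to start; A480 q20 s × 4 min; Activity was normalised to no-enzyme and no-compound control wells.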
Pf growth 48h: Primary qHTS for delayed death inhibitors of the malarial parasite plastid, 48 hour incubation. P. falciparum luciferase growth in erythrocytes, 48 h. Potency, µM (series often up to 28.7 µM), without a hit: at the highest dose activity change, negative = inhibition, most hits filed as inhibitors. 310,000 tested, 5.9% active
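Growth was read as firefly luciferase luminescence after a 48 h, 37 C, 5% CO2 exposure of compounds to reporter-bearing P. falciparum cultures (0.1% parasitemia, 2% hematocrit final) in Albumax-supplemented RPMI 1640.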
AMA1 RON2 block: qHTS for Inhibitors of AMA1-RON; Towards Development of Antimalarial Drug Lead: Primary Screen; Plasmodium falciparum AMA1 (3D7) - RON2 peptide interaction; AlphaScreen AMA1-biotinylated RON2 peptide binding; Potency, µM (top dose mostly 58.2 µM), without a hit: top-dose activity change, negative = inhibition, usual class: inhibitors; 360,000 tested, 0.2% active; AID 720542, 2013;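 note: 0% = vehicle wells and -100% = peptide control; nearly all actives have a fitted effect of over 45% in size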
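AMA1 (3D7) with his tag at 25 nM final met compounds first, then biotinylated RON2 peptide at 25 nM; detection used donor plus acceptor beads, 10 µg/mL apiece, read by AlphaScreen after 30 min at room temperature.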
AmpC detergent: qHTS Inhibitors of AmpC Beta-Lactamase (assay with detergent); P00811; AmpC hydrolysis of nitrocefin, absorbance 480 nm, 0.01% Triton; Potency, µM (highest dose often 114 µM), for the others: at the top dose activity change, negative = inhibition, hits mostly inhibitors; 370,000 tested, 0.041% active;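 note: 0% = no-compound wells and -100% = no-enzyme wells; nearly all actives have a fitted effect of over 25% in size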
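AmpC (5.3 nM in the dispensed reagent) in 20 mM phosphate pH 7.0 with 0.01% (detergent screen) or 0.0001% Triton X-100 was preincubated with compounds for 15 min at room temperature. Nitrocefin was then added from an 800 uM solution, and hydrolysis was followed at 480 nm.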
Pf growth 96h: Primary qHTS for delayed death inhibitors of the malarial parasite plastid, 96 hour incubation. Potency, µM (series often up to 28.7 µM), for inactives: at the top dose activity change, negative = inhibition, most hits filed as inhibitors. 320,000 tested, 6.9% active. P. falciparum luciferase reporter growth, 96 h
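P. falciparum expressing integrated firefly luciferase grown in erythrocytes (2% hematocrit, 0.05% parasitemia final) with compounds for 96 hours at 37 C, 5% CO2. Growth inhibition read as loss of luminescence after adding luciferase detection reagent.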
* marks the source's active call; other numbers are inactive results. Hits are enriched below; roughly 11% of the tested compounds scored in any of these assays. Calls come from the whole dose curve; as a rule, active = well fitted curve in the direction sought with a large enough effect; inconclusive = small, poorly fitted or top-dose-only effect, or another doubt; inactive = no such curve, though single readings can be large; an effect the other way counts as inactive or inconclusive. Unless noted, % is set by controls: 0 for no effect and ±100 for the full control effect; potency is the fitted concentration of half-maximal effect.

How did Cc1ccc2c(C)nc(/N=C(\N)NC(=O)N3c4ccccc4Sc4ccccc43)nc2c1 do in these assays?
HCV inh: inconclusive; AmpC no deterg: -13%; Pf growth 48h: 13µM*; AMA1 RON2 block: -12%; AmpC detergent: -1%; Pf growth 96h: -103%

How did CCOC(=O)N1CCC(NC(=O)c2ccc3c(c2)N(Cc2ccccc2C)C(=O)c2ccccc2S3=O)CC1 (configuration not stated) do in these assays?
AmpC detergent: -13%

Results for CCOC(=O)C(=O)Nc1c(C(=O)Nc2cccc(F)c2)oc2ccccc12 ?
AmpC detergent: 7%

What do the screens show for `CNC(=O)N(c1ccccc1)c1ccccc1`?
HCV inh: 8%; AmpC no deterg: -12%; Pf growth 48h: 94%; AMA1 RON2 block: 9%; AmpC detergent: -8%; Pf growth 96h: 7%

How did COC(=O)c1sccc1S(=O)(=O)N(CC(=O)Nc1cccc(C)c1C)c1ccc(C)c(C)c1 do in these assays?
AmpC detergent: 21%

How did CCN(CC)c1ccc(NC(=O)c2ccccc2Br)cc1S(=O)(=O)Nc1ccccc1OC do in these assays?
HCV inh: inconclusive; AmpC no deterg: -33%; Pf growth 48h: 15µM*; AMA1 RON2 block: -7%; AmpC detergent: 0%; Pf growth 96h: 0%

Results for CCOc1ccc(-c2cn3c(n2)sc2cc(C(=O)NC4CCCc5ccccc54)ccc23)cc1 (configuration not stated) ?
AmpC detergent: 15%

Results for Nc1nc2ccccc2n1CCOc1ccc(F)cc1 ?
HCV inh: -3%; AmpC no deterg: -28%; Pf growth 48h: 8.3µM*; AMA1 RON2 block: 0%; AmpC detergent: inconclusive; Pf growth 96h: 15µM*

Results for O=C(NCc1ccc(OC(F)(F)F)cc1)C1CC(c2c(Cl)cccc2Cl)=NO1 (configuration not stated) ?
HCV inh: inconclusive; AmpC no deterg: -4%; Pf growth 48h: 1.3µM*; AMA1 RON2 block: 32%; AmpC detergent: 3%; Pf growth 96h: 36%

Results for Cc1cccc(Cn2nnc3c(=O)[nH]c(C4CCN(C(=O)c5ccc(F)cc5)CC4)nc32)c1 ?
AmpC detergent: 10%

Results for CC1CCCN1c1ccnc2cc(Cl)ccc12 (configuration not stated) ?
HCV inh: inconclusive; AMA1 RON2 block: -8%

Results for Cn1c(NCCCN2CCOCC2)nc2c1c(=O)n(Cc1ccc(Cl)cc1Cl)c(=O)n2C ?
HCV inh: 11µM*; AmpC no deterg: 156%; Pf growth 48h: inconclusive; AMA1 RON2 block: -1%; AmpC detergent: -14%; Pf growth 96h: 3%

How did CSc1nc2sc3c(c2c(=O)n1C)CCCC3 do in these assays?
HCV inh: 11µM*; AmpC no deterg: -19%; AMA1 RON2 block: 10%; AmpC detergent: -7%; Pf growth 96h: 36%

Results for COc1cc(NC(=O)CSC2=Nc3ccccc3N=C(c3ccc(F)cc3)C2)cc(OC)c1 ?
AmpC detergent: 15%

How did CC1=C(C(=O)Nc2cccnc2)C(c2cccc(Br)c2)n2nc(SCc3ccccc3)nc2N1 (configuration not stated) do in these assays?
AmpC detergent: -2%

How did CC(C)(C)C(=O)Cn1c(NCCCO)nc2ccccc21 do in these assays?
HCV inh: 3%; AmpC no deterg: -4%; Pf growth 48h: 11%; AMA1 RON2 block: -4%; AmpC detergent: inconclusive; Pf growth 96h: 12µM*

How did O=C(OCC(=O)N1CCN(C(=O)c2ccco2)CC1)c1cn(-c2ccccc2)nc1-c1ccccc1 do in these assays?
HCV inh: 2.8µM*; AmpC no deterg: 156%; Pf growth 48h: inconclusive; AMA1 RON2 block: -3%; AmpC detergent: -20%; Pf growth 96h: -7%

What do the screens show for `Cc1ccc(NC(=O)C(Cc2c[nH]c3ccccc23)NC(=O)OCC(C)C)cc1` (configuration not stated)?
AmpC detergent: 1%

What do the screens show for `Cc1nn2c(=O)cc(COC(=O)c3cccc(NC(=O)c4cccs4)c3)nc2s1`?
AmpC detergent: 6%

How did CCN(CC)c1ccc(NC(=O)c2cnccn2)cc1S(=O)(=O)Nc1ccc(OC)cc1 do in these assays?
HCV inh: 8.9µM*; AmpC no deterg: 21%; Pf growth 48h: inconclusive; AMA1 RON2 block: 5%; AmpC detergent: inconclusive; Pf growth 96h: inconclusive

What do the screens show for `O=C(c1cc(-c2ccc(Br)cc2)n[nH]1)N1CCN(S(=O)(=O)c2ccc(Br)cc2)CC1`?
AmpC detergent: 14%

How did Cc1cn2c(=O)cc(COc3ccccc3NC(=O)c3ccc(Cl)cc3)nc2s1 do in these assays?
AmpC detergent: 2%

How did CCOc1ccccc1Nc1cc(C)c2cccc(C)c2n1 do in these assays?
HCV inh: 7.9µM*; AmpC no deterg: -23%; Pf growth 48h: 59%; AMA1 RON2 block: 60%; AmpC detergent: -8%; Pf growth 96h: 209%

How did Cc1ccc(Cc2c(C)nc3nc(SCC(=O)NCCCN4CCCCCC4)nn3c2C)cc1 do in these assays?
HCV inh: inconclusive; AmpC no deterg: 136%; Pf growth 48h: inconclusive; AMA1 RON2 block: -10%; AmpC detergent: -4%; Pf growth 96h: 10µM*

How did COc1ccc(C2c3ccc4ccccc4c3Oc3ncn(CCCO)c(=N)c32)cc1 (configuration not stated) do in these assays?
HCV inh: -25%; AmpC no deterg: 178%; Pf growth 48h: 5.2µM*; AMA1 RON2 block: -10%; AmpC detergent: -7%; Pf growth 96h: inconclusive
